Rows were chosen to be rich in hits. Some 3.4% of all compounds tested hit in one or more screens of this group.
SIRT5 block: blocks human SIRT5 desuccinylation of peptide; Purified SirT5, succinyl-peptide AMC, trypsin-coupled fluorescence; inhibition, % at 15 µM; 330,000 tested, 1.1% active; AID 652115; in the data active = inhibition above about 15%
Target sequence (Q9NXA8 whole entry, looked up): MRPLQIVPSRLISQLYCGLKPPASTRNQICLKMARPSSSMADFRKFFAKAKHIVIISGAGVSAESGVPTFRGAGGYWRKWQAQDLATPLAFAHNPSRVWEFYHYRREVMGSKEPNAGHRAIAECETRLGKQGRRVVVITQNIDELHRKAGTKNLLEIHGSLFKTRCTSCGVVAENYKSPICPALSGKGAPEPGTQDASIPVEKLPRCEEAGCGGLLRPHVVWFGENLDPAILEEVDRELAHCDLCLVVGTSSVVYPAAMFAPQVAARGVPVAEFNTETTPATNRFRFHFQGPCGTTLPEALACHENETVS
PAX8 reporter: inhibitors of PAX8 transcriptional activity in RMG-I cells | AID 652154 | RMG-I TPO-luciferase reporter, SteadyGlo, 24 h | 360,000 tested, 1.2% active | inhibition, % at 12.6 µM;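 active = mean replicate inhibition at least 60% with every replicate also reaching 60%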;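 note: luciferase light reporting Pax8 driven TPO promoter activity; plate controls were median of neutral control wells for no effect and mitoxantrone controls for full effect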
Ecoli rRNA inh: inhibits bacterial ribosomal RNA function over humanized ribosomes. GFP signal change (wild-type ribosome), % (test concentration not listed). E. coli WT GFP vs humanized-ribosome RFP mutants, fluorescence, 24 h; stronger effect = lower value; DMSO median 0, no signal -100. 350,000 tested, 1.6% active;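 active = significant combined selectivity score with lowered wild-type GFP, culture density cut under 30%, mutant RFP and density less affected; inactive = any of these conditions unmet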
PGC1a acetyl inh: lowers PGC1a acetylation signal in U2OS cells; AlphaScreen anti-acetyl-lysine; with virally co-expressed GCN5 acetyltransferase; inhibition, % at 15.6 µM; 350,000 tested, 0.17% active; AID 651687;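 active = every replicate shows inhibition of at least 40%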;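 note: 0% = neutral control wells and 100% = positive control wells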
EWS-Fli inh: inhibitors of EWS/Fli oncoprotein transcriptional activity | A673 NR0B1-luciferase reporter, viability-normalised | 350,000 tested, 0.67% active | inhibition, % at 12.6 µM | AID 651661;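 active = mean inhibition of at least 50% after viability correction, with every replicate also passing that limit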;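 note: firefly luciferase signal divided by Alamar Blue viability fluorescence both relative to DMSO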
LGR2 antag: inhibitors of bursicon-induced Drosophila LGR2 receptor cAMP signaling; 380,000 tested, 0.35% active; inhibition, % at 9.99 µM; HEK293 LGR2, CRE-luciferase, bursicon-stimulated, 4 h;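 active = drop in luminescence signal, shown as inhibition above about 50% in the replicate tests, limit read from the data, passing the limit was not always enough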;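 note: agonist challenge used bursicon conditioned medium at about half maximal strength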
DNA binding: DNA binding small molecules; salmon sperm DNA acridine orange fluorescence polarization; AC35, µM (series often up to 68 µM), inactives show at the top dose activity change, negative = DNA binding; shares compounds with EWS-Fli inh; 640 tested, 2% active; AID 720586;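 active = fitted curve reaches a 35% signal fall AC35 below twice the sample's top valid tested dose, actives reach about 48 µM in these data; inactive = the rest, including activity in the rising direction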;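 note: lower polarization ratio signals compound binding to DNA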
* hit, by the source's call; ! = not active in a repeat.

O=S(=O)(c1ccc(F)cc1)N1C[C@H]2[C@@H](c3ccccc31)[C@H](CO)N2Cc1ccccc1Cl was read as SIRT5 block 3.2, PAX8 reporter 109.1*, Ecoli rRNA inh -13.4, PGC1a acetyl inh -24.0, EWS-Fli inh 59.6*, LGR2 antag 1.3 and DNA binding -4.8%.
For CCc1cc(OCCN(C)C)ccc1Cl the results were SIRT5 block -1.3, PAX8 reporter -17.5, Ecoli rRNA inh 5.8, PGC1a acetyl inh 0.1, EWS-Fli inh 3.3 and LGR2 antag -0.8.
For C[C@@H]1CN([C@H](C)CO)C(=O)Cc2cc(NS(=O)(=O)c3cccs3)ccc2O[C@@H]1CN(C)S(=O)(=O)c1cccs1 the results were PAX8 reporter 1.0, Ecoli rRNA inh -2.3, PGC1a acetyl inh 2.8, EWS-Fli inh -3.3 and LGR2 antag 0.2.
Screening COc1ccc(CN(C)C[C@@H]2Oc3c(NS(=O)(=O)c4c(C)noc4C)cccc3C(=O)N([C@H](C)CO)C[C@@H]2C)cc1 returned SIRT5 block -1.8, Ecoli rRNA inh 4.7, PGC1a acetyl inh -6.8, EWS-Fli inh -15.0 and LGR2 antag -41.1.
COc1ccc(-c2ccc3c(c2)[C@@H]2[C@@H](CCN2S(=O)(=O)c2ccc(OC)cc2)[C@H](CO)N3C)cc1 was read as SIRT5 block 13.3, PAX8 reporter 20.8, Ecoli rRNA inh 2.4, PGC1a acetyl inh -15.4, EWS-Fli inh -1.2 and LGR2 antag -2.5.
`O=C(C1CC1)N1C[C@@H]2N[C@H](C1)C2c1ccc(/C=C/c2ccccc2)cc1` (some centres undefined) gave SIRT5 block -1.1, PAX8 reporter -90.3, Ecoli rRNA inh -4.5, PGC1a acetyl inh -17.0, EWS-Fli inh 53.4*!, LGR2 antag 3.0 and DNA binding 5.0%.
`Cc1ccc(C(C(=O)NCc2ccco2)N(C(=O)CNC(=O)c2cccs2)c2c(C)cc(C)cc2C)cc1` (centres undefined) gave SIRT5 block -8.8, Ecoli rRNA inh 9.6, PGC1a acetyl inh 21.0, EWS-Fli inh 55.5*, LGR2 antag 7.4 and DNA binding 7.7%.
Screening O=C1Nc2cc(C(=O)NCCN3CCCCCC3)ccc2S/C1=C\c1ccccc1 returned SIRT5 block 0.5, PAX8 reporter 19.9, Ecoli rRNA inh -1.4, PGC1a acetyl inh -21.4, EWS-Fli inh 59.6*, LGR2 antag -3.3 and DNA binding -1.3%.
`O=C1Nc2ccccc2C1=Nc1ccc(Br)cc1` gave SIRT5 block -1.0, PAX8 reporter 0.3, Ecoli rRNA inh -3.0, PGC1a acetyl inh 21.6, EWS-Fli inh 55.1*, LGR2 antag -4.6 and DNA binding -14.0%.
CC(C)CC#Cc1ccc2c(c1)O[C@@H](CN(C)Cc1ccc3c(c1)OCO3)[C@H](C)CN([C@@H](C)CO)S2(=O)=O was read as SIRT5 block 11.9, Ecoli rRNA inh 8.2, PGC1a acetyl inh 1.2 and EWS-Fli inh 36.2.
For Cc1ccc(S(=O)(=O)NCC[C@@H]2CC[C@H](NS(=O)(=O)c3ccccc3Cl)[C@@H](CO)O2)cc1 the results were SIRT5 block 0.3, PAX8 reporter 25.0, Ecoli rRNA inh -7.1, PGC1a acetyl inh -5.0, EWS-Fli inh -4.7 and LGR2 antag 2.0.
Screening CC(C)(C)c1ccc(Oc2ccc(NC(=O)C3CC=CCC3C(=O)O)cc2)cc1 (centres undefined) returned SIRT5 block 4.5, PAX8 reporter 11.5, Ecoli rRNA inh -37.1, PGC1a acetyl inh -6.7, EWS-Fli inh 69.7*, LGR2 antag 25.5 and DNA binding -14.2%.
Screening CCc1nc(N)nc(N)c1-c1ccc(Cl)c(N=[N+]=[N-])c1 returned SIRT5 block -4.2, PAX8 reporter 15.7, Ecoli rRNA inh -9.3, PGC1a acetyl inh 0.0, EWS-Fli inh 66.8*!, LGR2 antag 2.6 and DNA binding -7.0%.
`COc1ccc([N+](=O)[O-])cc1NC(=O)CCN1CCN(C)CC1` gave SIRT5 block -0.2, PAX8 reporter 5.1, Ecoli rRNA inh 12.2, PGC1a acetyl inh 3.5, EWS-Fli inh 4.9 and LGR2 antag -10.8.

Assay outcomes as filed in PubChem BioAssay.
